Assay outcomes as filed in PubChem BioAssay.
KKLEB cytotox: reduces viability of KKLEB cystic fibrosis airway cells. KKLEB CF airway cells viability, ATPlite luminescence, overnight; stronger effect = lower value; cells stimulated with P. aeruginosa culture filtrate. activity change (cytotoxicity), % at 5 µM. hit rate 0.36% among 360,000. AID 602141;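 active = corrected activity change at or below -50% at 5 µM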
Peg3 prom inh-1: inhibitors of Peg3 promoter; HeLa PEG-Prom luciferase reporter, luminescence, overnight; hit rate 1.7% among 360,000; inhibition, % at 20 µM;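 active = inhibition of at least 50% at 20 µM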
HIF-2a block: blocks HIF-2a reporter activity; 786-0 RCC cells HIF-2a reporter, luciferase luminescence, overnight; hit rate 0.72% among 360,000; AID 624352; inhibition, % at 18.8 µM;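 active = inhibition of the luminescence signal of 40% or more relative to plate controls, in a single-dose primary screen at 18.75 µM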
CF NFkB inh: cystic fibrosis NF-kB activation inhibition; KKLEB NF-kB-GFP reporter, PAF-induced, GFP fluorescence overnight; inhibition, % at 5 µM; AID 588850; hit rate 0.86% among 360,000;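 active = at least 50% inhibition at 5 µM, scaled per plate between neutral and stimulator controls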;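 note: PAF is a Pseudomonas aeruginosa culture filtrate used as stimulus; plate controls were PAF-stimulated DMSO wells for no effect and unstimulated DMSO wells for full effect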
Mdm2 MdmX PPI: disrupts the human Mdm2-MdmX interaction | hit rate 3% among 330,000 | inhibition, % at 8 µM | SaOS-2 split-luciferase Mdm2/MdmX complementation, luminescence;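 active = inhibition of at least 50% at 8 µM in the primary screen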
ABHD5-PLIN5 inh: ABHD5-PLIN5 protein interaction inhibition; AID 602281; Q00G26+Q8WTS1; hit rate 0.78% among 360,000; inhibition, % at 4 µM; Split G. princeps luciferase complementation, luminescence, 4 h;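 active = inhibition above the mean inhibition across every tested compound plus 3 SD, cut at about 22% in these data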;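 note: 0% = DMSO only wells and the 100% control is not disclosed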
Peg3 prom inh-2: Peg3 promoter inhibition confirmation. inhibition, % at 20 µM. hit rate 84% among 1,300. HeLa PEG-Prom luciferase reporter, luminescence, overnight. AID 602417. shares compounds with Peg3 prom inh-1;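 active = at 20 µM dose, 40% or more inhibition averaged across four replicates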
CF NFkB inh conf: CF NF-kB inhibition confirmation, single concentration; shares compounds with CF NFkB inh; KKLEB CF airway cells, PAF-induced NF-kB-GFP fluorescence, overnight; inhibition, % at 5 µM; hit rate 64% among 1,300; AID 602472; in the data active = inhibition above about 40%;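 note: stimulus PAF is a Pseudomonas aeruginosa filtrate and not platelet activating factor; plate controls were DMSO wells with stimulus for no effect and unstimulated DMSO wells for full effect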
HIF-2a conf: confirmation of HIF-2a inhibitors; inhibition, % at 18.8 µM; hit rate 56% among 1,800; 786-0 RCC cells, HIF-2a luciferase reporter luminescence, overnight; shares compounds with HIF-2a block;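 active = mean inhibition across four replicates of at least 40 percent at the single tested concentration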
HIF-1a cs: counter-screen for HIF-2a inhibitors: HIF-1a inhibition in MiaPaCa-2 cells; MiaPaCa-2 HIF-1a luciferase reporter, desferoxamine, overnight; hit rate 72% among 1,800; inhibition, % at 18.8 µM; AID 651589; shares compounds with HIF-2a block;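 active = mean inhibition of the reporter signal across four replicates at the single tested dose of 50% or more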
Active calls of the source: *; ! = a repeat was not active. In the library only some 4.6% were active in any assay of this set; here they are far more common.

CCCCCCCCCCCC(=O)c1c(O)cccc1O was read as KKLEB cytotox -12, Peg3 prom inh-1 26, HIF-2a block 8, CF NFkB inh 71*, Mdm2 MdmX PPI 17, ABHD5-PLIN5 inh -4 and CF NFkB inh conf 41*.
For C(=Cc1cnc2ccccc2n1)c1ccc2c(c1)OCO2 the results were KKLEB cytotox -65*, Peg3 prom inh-1 69*, HIF-2a block 59*, CF NFkB inh -31, ABHD5-PLIN5 inh 3, Peg3 prom inh-2 85*, HIF-2a conf 92* and HIF-1a cs 99*.
For COC(=O)c1ccc2nc(Nc3nc4ccc(F)cc4s3)sc2c1 the results were KKLEB cytotox 1, Peg3 prom inh-1 79*, HIF-2a block 89*, CF NFkB inh -10, ABHD5-PLIN5 inh -1, Peg3 prom inh-2 90*, HIF-2a conf 98* and HIF-1a cs 88*.
O=C(NCCc1c[nH]c2ccccc12)c1ccc([N+](=O)[O-])o1 was read as KKLEB cytotox -8, Peg3 prom inh-1 3, HIF-2a block 5, CF NFkB inh 70*, ABHD5-PLIN5 inh -4 and CF NFkB inh conf 43*.
`CCCCCCCCCCCCCCCC(O)C[N+](C)(C)CCO` (stereo not drawn) gave KKLEB cytotox -62*, Peg3 prom inh-1 104*, HIF-2a block 62*, CF NFkB inh 54*, ABHD5-PLIN5 inh 5, Peg3 prom inh-2 87*, HIF-2a conf 52* and HIF-1a cs 92*.
Clc1cccc(Cl)c1/C=C/c1nc2ccccc2[nH]1 was read as KKLEB cytotox -36, Peg3 prom inh-1 -190, HIF-2a block -240, CF NFkB inh -16, Mdm2 MdmX PPI -172 and ABHD5-PLIN5 inh 0.
Screening O=c1c2ccccc2nnn1CSc1ncnc2ccccc12 returned KKLEB cytotox -36, Peg3 prom inh-1 16, HIF-2a block -3, CF NFkB inh 66*, Mdm2 MdmX PPI 33, ABHD5-PLIN5 inh 3 and CF NFkB inh conf 41*.
CCNC(=O)C1CCCN(C(=O)c2cccc(C#N)c2)CC1 (stereo not drawn) was read as KKLEB cytotox 9, Peg3 prom inh-1 6, HIF-2a block 3, CF NFkB inh 0 and ABHD5-PLIN5 inh 5.
N/C(=N\OC(=O)c1cccc(Br)c1)c1ccc(Br)cc1 was read as KKLEB cytotox -7, Peg3 prom inh-1 -198, HIF-2a block -99, CF NFkB inh -1, Mdm2 MdmX PPI -37 and ABHD5-PLIN5 inh -6.
N#Cc1ccc(C(=O)N2CCCCC2c2cc(C(=O)NCc3ccccc3)no2)cc1 (stereo not drawn) was read as KKLEB cytotox 3, Peg3 prom inh-1 1, HIF-2a block 14, CF NFkB inh -14 and ABHD5-PLIN5 inh 2.
`CC(=O)Nc1ccc(-c2ccnc3c2CC(C)(C(=O)NCc2ccc(F)c(F)c2)O3)cc1` (stereo not drawn) gave KKLEB cytotox -7, Peg3 prom inh-1 35, HIF-2a block 23, CF NFkB inh -24 and ABHD5-PLIN5 inh 4.
COc1cc(/C=N\NC(=O)c2ccc(Cn3nc([N+](=O)[O-])c(Cl)c3C)o2)ccc1O was read as KKLEB cytotox 8, Peg3 prom inh-1 4, HIF-2a block 8, CF NFkB inh -38, Mdm2 MdmX PPI 33 and ABHD5-PLIN5 inh 5.
Screening O=C1CCC2S/C(=C/Nc3ccc(C(F)(F)F)cc3)C(=O)N12 (stereo not drawn) returned KKLEB cytotox 5, Peg3 prom inh-1 67*, HIF-2a block 97*, CF NFkB inh -4, Mdm2 MdmX PPI 14, ABHD5-PLIN5 inh 2, Peg3 prom inh-2 89*, HIF-2a conf 98* and HIF-1a cs 105*.
O=C(O)CCSc1nc2ccccc2n1-c1ccccc1 was read as KKLEB cytotox 24, Peg3 prom inh-1 19, HIF-2a block 27, CF NFkB inh 56*, Mdm2 MdmX PPI -4, ABHD5-PLIN5 inh -7 and CF NFkB inh conf 19.
Fc1ccccc1-c1csc(=Nc2cccnc2)n1CCCn1ccnc1 was read as KKLEB cytotox -13, Peg3 prom inh-1 -67, HIF-2a block -33, CF NFkB inh 66*, Mdm2 MdmX PPI 39, ABHD5-PLIN5 inh 3 and CF NFkB inh conf 71*.
For N#Cc1cc2c(nc1SC1CC(=O)N(c3ccccc3)C1=O)CCC2 (stereo not drawn) the results were KKLEB cytotox -4, Peg3 prom inh-1 57*, HIF-2a block 59*, CF NFkB inh 9, ABHD5-PLIN5 inh -5, Peg3 prom inh-2 59*, HIF-2a conf 83* and HIF-1a cs 63*.
`CC1(C)C(=O)OC(/C=C\c2cccc([N+](=O)[O-])c2)C(C)(C)C1=O` (stereo not drawn) gave KKLEB cytotox -7, Peg3 prom inh-1 -1, HIF-2a block 10, CF NFkB inh 2, Mdm2 MdmX PPI -7 and ABHD5-PLIN5 inh 4.
For Nc1cc2c(cc1Br)-c1ccccc1C2=NO the results were KKLEB cytotox 10, Peg3 prom inh-1 -315, HIF-2a block -197, CF NFkB inh 50*, ABHD5-PLIN5 inh -6 and CF NFkB inh conf 61*.
CSCCC(NC(=O)c1ccccc1Cl)C(=O)NCCc1ccccn1 (stereo not drawn) was read as KKLEB cytotox -24, Peg3 prom inh-1 8, HIF-2a block -7, CF NFkB inh 9, Mdm2 MdmX PPI 0 and ABHD5-PLIN5 inh 1.
`CC(=O)c1cccc(NC(=O)COC(=O)c2ccc(S(C)(=O)=O)c([N+](=O)[O-])c2)c1` gave KKLEB cytotox -1, Peg3 prom inh-1 8, HIF-2a block 14, CF NFkB inh 63*, Mdm2 MdmX PPI 15, ABHD5-PLIN5 inh 13 and CF NFkB inh conf 43*.
COCCNC(=O)C1(C)CCCN(C(=O)c2ccccc2OC)C1 (stereo not drawn) was read as KKLEB cytotox 4, Peg3 prom inh-1 7, HIF-2a block 13, CF NFkB inh -35 and ABHD5-PLIN5 inh -4.
